Source: PubChem BioAssay
Only some compounds are listed: those with a hit (about 10% of all), similar ones and a draw of the others.
Six1-Eya2 inh = inhibitors of human Six1/Eya2 interaction; AID 651725; Q15475+O00167; activity change, % (no concentration beside the values); AlphaScreen GST-Six1/His-Eya2 binding, biochemical; hits give low values; 360,000 tested, 0.56% active; in the data active = activity change below about -65%; inconclusive = mostly about -30% to -63%; note: % is set by controls: 0 for no effect and ±100 for the full control effect
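GST-Six1 + His-Eya2 (5X stock: 250/500 nM); Tris pH 8.0, 300 mM NaCl, 0.05% BSA, 0.02% Tween 20; GSH donor/Ni acceptor beads; 1 h 37 °C dark; AlphaScreen readout.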
G9a inh = G9a (human) methyltransferase inhibition; Q96KQ7; G9a H3K9 monomethylation, AlphaScreen, 2 h; Potency, µM (series often up to 102 µM), without a hit: top-dose activity, negative = inhibition, actives largely listed as inhibitors; 350,000 tested, 8.8% active; note: potency is the fitted concentration of half-maximal effect; % is set by controls: 0 for no effect and ±100 for the full control effect; nearly all actives have a fitted effect of over 75% in size
Target sequence (Q96KQ7 913-1193 limits assumed): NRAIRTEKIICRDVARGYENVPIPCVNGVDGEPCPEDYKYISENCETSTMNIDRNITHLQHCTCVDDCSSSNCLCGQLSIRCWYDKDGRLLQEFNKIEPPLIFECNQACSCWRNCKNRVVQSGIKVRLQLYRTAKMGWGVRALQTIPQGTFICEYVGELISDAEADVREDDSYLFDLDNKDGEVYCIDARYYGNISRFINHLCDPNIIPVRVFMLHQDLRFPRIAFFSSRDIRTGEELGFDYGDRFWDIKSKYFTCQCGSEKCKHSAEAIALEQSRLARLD
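Methyltransferase reactions run at room temperature for 2 h (20 nM enzyme, 500 nM biotin-H3K9 peptide, 20 uM SAM) after a 15 min compound preincubation; product detected by AlphaScreen beads and anti-H3K9me1 antibody.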
JMJD2A Tudor inh = JMJD2A Tudor domain (human) inhibition; O75164; AlphaScreen JMJD2A-Tudor / H3K4me3 peptide binding; Potency, µM (highest dose often 114 µM), for inactives: at the highest dose activity change, negative = inhibition, hits mostly inhibitors; 390,000 tested, 4.4% active; note: potency is the fitted concentration of half-maximal effect; % is set by controls: 0 for no effect and ±100 for the full control effect; nearly all actives have a fitted effect of over 50% in size
CtBP-E1A inh = inhibitors of CtBP/E1A interaction; AlphaScreen GST-E1A/His-CtBP binding, 1536-well; hits give low values; activity change, % (concentration not given with the values); 340,000 tested, 0.49% active; AID 651724; in the data active = activity change below about -65%; inconclusive = mostly about -30% to -63%; note: % is set by controls: 0 for no effect and ±100 for the full control effect
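Homogeneous bead-based format: GST-tagged E1A captured on glutathione donor beads, His-tagged CtBP on nickel acceptor beads; compounds precede bead addition by 2 h at 37 °C.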
HP1b chromo inh = HP1-beta chromodomain-methylated histone interaction inhibition; AlphaScreen HP1-beta / biotin-H3K9me3 peptide binding; Potency, µM (series often up to 114 µM), for the others: at the highest dose activity change, negative = inhibition, actives largely listed as inhibitors; P83916; 390,000 tested, 0.56% active; AID 540317; note: potency is the fitted concentration of half-maximal effect; nearly all actives have a fitted effect of over 70% in size
Target sequence (P83916 whole entry, looked up): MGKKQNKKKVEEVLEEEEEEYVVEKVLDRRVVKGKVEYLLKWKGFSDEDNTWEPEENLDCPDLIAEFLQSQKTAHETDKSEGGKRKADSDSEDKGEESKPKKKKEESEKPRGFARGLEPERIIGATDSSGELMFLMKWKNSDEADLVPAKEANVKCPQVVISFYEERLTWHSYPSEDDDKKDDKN
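HP1-beta protein (50 nM final) preincubated 30 min at room temperature with biotinylated H3(1-18)K9me3 peptide (50 nM) in PBS pH 7.4, 0.01% Tween-20, then compound added for 30 min. AlphaScreen streptavidin donor/nickel chelate acceptor beads (10 ug/mL final), 30 min dark, luminescence read.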
BAZ2B inh = inhibitors of human BAZ2B bromodomain | 360,000 tested, 4.4% active | Potency, µM (series often up to 114 µM), inactives show at the highest dose activity change, negative = inhibition, actives largely listed as inhibitors | AlphaScreen BAZ2B-H3K14Ac peptide displacement | AID 504333; note: potency is the fitted concentration of half-maximal effect; % is set by controls: 0 for no effect and ±100 for the full control effect; nearly all actives have a fitted effect of over 60% in size
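AlphaScreen displacement of biotin-H3(5-23)K14Ac peptide (50 nM final) from BAZ2B (50 nM final) in PBS pH 7.4, 0.01% Tween-20; complex preformed 30 min RT, then compounds (top 110 uM) 30 min RT, beads 20 min dark.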
Starred values were filed as active, the others as inactive; [ ] = another dose, or the depositor's remark. Unless noted, calls come from the whole dose curve; as a rule, active = well fitted inhibition curve with a large enough effect; inconclusive = small, poorly fitted or top-dose-only effect; inactive = no such curve, though single readings can be large or run the other way.

Results for C#C[C@]1(O)CC[C@H]2[C@@H]3CCC4=CC(=O)CC[C@@H]4[C@H]3CC[C@@]21C ?
Six1-Eya2 inh: 1.2; JMJD2A Tudor inh: -12.2%; CtBP-E1A inh: 6.2; HP1b chromo inh: 9.0%

Results for O=C(Oc1c(CN2CCOCC2)cc(Cl)c2cccnc12)c1ccccc1F ?
Six1-Eya2 inh: -90.8*; G9a inh: -46.5%; JMJD2A Tudor inh: 25.1µM*; CtBP-E1A inh: -91.4*; HP1b chromo inh: 2.5%; BAZ2B inh: 3.55µM*

How did COc1cccc(NC(=O)Cn2c(=O)n(-c3ccc(Cl)cc3)c(=O)c3oc4ccccc4c32)c1 do in these assays?
G9a inh: -35.7%[59 µM]; JMJD2A Tudor inh: -15.8%; HP1b chromo inh: 20.5%; BAZ2B inh: -13.4%

How did COc1cccc(Cn2c(=O)n(CCc3ccccc3)c(=O)c3c2c2cc(OC)ccc2n3C)c1 do in these assays?
G9a inh: inconclusive; JMJD2A Tudor inh: 2.8%; HP1b chromo inh: 29.3%; BAZ2B inh: 0.0%

Results for O=C(NCCCN1CCN(c2cccc(Cl)c2)CC1)c1sc2ncccc2c1-n1cccc1 ?
G9a inh: -44.7%[59 µM]; JMJD2A Tudor inh: 31.6µM*; HP1b chromo inh: -20.6%[57 µM]; BAZ2B inh: 35.5µM*

What do the screens show for `COc1ccc(C2Nc3ccccc3C(=O)N2Cc2ccccc2)cc1COc1ccc(NC(=O)c2ccccc2)cc1` (stereo not drawn)?
JMJD2A Tudor inh: -25.9%

Results for CC(=O)C1=C(Nc2ccc(C)cc2)CC(C)(O)C(C(C)=O)C1c1ccco1 (stereo not drawn) ?
Six1-Eya2 inh: -2.6; G9a inh: -8.0%[12.7 µM]; JMJD2A Tudor inh: -15.7%; CtBP-E1A inh: -1.8; HP1b chromo inh: 2.0%; BAZ2B inh: 79.4µM*

What do the screens show for `CCCc1cc(=O)n2[nH]c(NC(=O)c3ccco3)nc2n1`?
Six1-Eya2 inh: 7.0; G9a inh: 79.4µM*; JMJD2A Tudor inh: 6.0%; CtBP-E1A inh: -9.6; HP1b chromo inh: 23.3%; BAZ2B inh: -26.1%

What do the screens show for `O=C(Nc1ccccc1)c1ccc(F)cc1F`?
Six1-Eya2 inh: -0.5; JMJD2A Tudor inh: 3.6%; CtBP-E1A inh: 8.1; HP1b chromo inh: 35.0%

What do the screens show for `CCOc1ccc(NC(=O)c2oc3ccccc3c2NC(=O)C(C)(C)C)cc1`?
G9a inh: -4.0%[59 µM]; JMJD2A Tudor inh: -9.6%; HP1b chromo inh: 60.3%; BAZ2B inh: -1.9%

Results for O=[N+]([O-])c1ccc(/C=N/n2c(C3CCCCC3)n[nH]c2=S)cc1 ?
Six1-Eya2 inh: -0.7; G9a inh: inconclusive; JMJD2A Tudor inh: 89.1µM*; CtBP-E1A inh: -22.8; HP1b chromo inh: -1.2%; BAZ2B inh: -30.1%

What do the screens show for `O=S(=O)(c1ccccc1)c1nc(-c2cccc(Cl)c2)oc1N1CCOCC1`?
Six1-Eya2 inh: -9.3; G9a inh: 39.8µM*; JMJD2A Tudor inh: -35.5%; CtBP-E1A inh: -14.2; HP1b chromo inh: -0.3%; BAZ2B inh: inconclusive

Results for O=C(Cc1sc(Nc2ccccc2)nc1-c1ccccc1)NCc1ccccn1 ?
Six1-Eya2 inh: -6.9; G9a inh: 35.5µM*; JMJD2A Tudor inh: inconclusive; CtBP-E1A inh: 5.2; HP1b chromo inh: -16.7%; BAZ2B inh: -37.8%

Results for COc1ccc2[nH]c(C(=O)O)c(CCN3C(=O)c4cccc([N+](=O)[O-])c4C3=O)c2c1 ?
Six1-Eya2 inh: 1.5; G9a inh: inconclusive; JMJD2A Tudor inh: -15.1%; CtBP-E1A inh: -4.3; HP1b chromo inh: 36.2%; BAZ2B inh: 79.4µM*

How did Cc1cc(-n2c(C)cc(C(=S)N3CCOCC3)c2C)ccc1Br do in these assays?
Six1-Eya2 inh: -23.6; G9a inh: 12.6µM*; JMJD2A Tudor inh: inconclusive; CtBP-E1A inh: -17.2; HP1b chromo inh: inconclusive; BAZ2B inh: 44.7µM*

What do the screens show for `CC(C)(C)c1ccc(-c2nc3cc(NC(=O)c4cccc(Br)c4)ccc3o2)cc1`?
G9a inh: -1.0%[59 µM]; JMJD2A Tudor inh: -17.0%; HP1b chromo inh: 34.1%; BAZ2B inh: 3.3%

How did CCOC(=O)C1CCCN(Cc2ccc3c(c2)OCO3)C1 (stereo not drawn) do in these assays?
Six1-Eya2 inh: -1.4; G9a inh: 8.91µM*; JMJD2A Tudor inh: 2.51µM*; CtBP-E1A inh: -13.3; HP1b chromo inh: 25.1µM*; BAZ2B inh: 50.1µM*

How did COc1[nH]c(/N=C/c2ccco2)c(C#N)c1C#N do in these assays?
JMJD2A Tudor inh: 31.6µM*; HP1b chromo inh: 22.4µM*

Results for Cc1sc2ncnc(N3CCC(C(=O)Nc4ccc(Cl)cc4Cl)CC3)c2c1C ?
Six1-Eya2 inh: -8.2; G9a inh: 56.2µM*; JMJD2A Tudor inh: -10.1%; CtBP-E1A inh: 1.9; HP1b chromo inh: 19.2%; BAZ2B inh: -1.5%

Results for CCOC(=O)CCC(=O)Nc1cc(S(=O)(=O)N2CCOCC2)ccc1N1CCCCC1 ?
Six1-Eya2 inh: -3.4; G9a inh: 24.9%[59 µM]; JMJD2A Tudor inh: -9.4%; CtBP-E1A inh: -2.3; HP1b chromo inh: 40.1%; BAZ2B inh: 0.0%

Results for COc1ccc(OC)c(-c2oc3ccccc3c(=O)c2O)c1 ?
Six1-Eya2 inh: 7.1; G9a inh: inconclusive; JMJD2A Tudor inh: 4.0%; CtBP-E1A inh: 1.0; HP1b chromo inh: 34.6%; BAZ2B inh: -0.6%

Results for Cn1cc(C(=O)N2CCCCC2)c(=O)c2cc(S(=O)(=O)N3CCCC3)ccc21 ?
Six1-Eya2 inh: 2.1; G9a inh: 16.7%; JMJD2A Tudor inh: -16.7%; CtBP-E1A inh: 2.6; HP1b chromo inh: 22.1%; BAZ2B inh: -16.6%

Results for CC1CCc2nc(-c3cc4c(ccc5ccccc54)oc3=O)sc2C1 (stereo not drawn) ?
JMJD2A Tudor inh: 10.8%[57.1 µM]; HP1b chromo inh: 18.5%[57 µM]

Results for COc1ccccc1N1CCN(Cc2cc(=O)oc3ccccc23)CC1 ?
Six1-Eya2 inh: -0.7; CtBP-E1A inh: 2.5

Results for CC(SCc1nc2sc3c(c2c(=O)[nH]1)CCCC3)C(=O)Nc1ccccn1 (stereo not drawn) ?
Six1-Eya2 inh: -5.9; G9a inh: 50.1µM*; JMJD2A Tudor inh: -13.0%; CtBP-E1A inh: -1.3; HP1b chromo inh: 31.3%; BAZ2B inh: 6.0%
